# Laboratory results from the supplement of paper PMC8728848.
# This is one part of a sample in which the strongest signals are shown more often than they occur.
# Legend:
# Experiment in all cases: glycan array binding signal (z-score within array); higher = stronger binding
# Details in all cases: glycan notation: IUPAC condensed, linker removed
# Fuc(a1-2)Gal = molecular target: Fuc(a1-2)Gal
# In short: (§1)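 Arrays were curated from the Consortium for Functional Glycomics database, 3228 in total, and kept only where the protein sequence was available. Binding is expressed as a within-array Z-score. This score was averaged across arrays of the same protein sequence at different concentrations or buffers and across linkers, and negative values can be read as non-binding.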
# [1] = molecular target: Fuc(a1-2)Gal(b1-3)GlcNAc(b1-3)[Fuc(a1-2)Gal(b1-3)GlcNAc(b1-6)]GalNAc
# In short: as §1
# [2] = molecular target: Fuc(a1-2)Gal(b1-4)GlcNAc(b1-3)Gal(b1-4)GlcNAc(b1-2)Man(a1-3)[Fuc(a1-2)Gal(b1-4)GlcNAc(b1-3)Gal(b1-4)GlcNAc(b1-2)Man(a1-6)]Man(b1-4)GlcNAc(b1-4)GlcNAc
# In short: as §1
# [3] = molecular target: Fuc(a1-2)[Gal(a1-3)]Gal(b1-4)[Fuc(a1-3)]Glc
# In short: as §1
# [4] = molecular target: Fuc(a1-3)[Gal(b1-4)]GlcNAc(b1-2)Man(a1-3)[Fuc(a1-3)[Gal(b1-4)]GlcNAc(b1-2)Man(a1-6)]Man(b1-4)GlcNAc(b1-4)[Fuc(a1-6)]GlcNAc
# In short: as §1
# [5] = molecular target: Fuc(a1-3)[Gal(b1-4)]GlcNAc(b1-6)[Gal(b1-3)GlcNAc(b1-3)]Gal(b1-4)Glc
# In short: as §1
# [6] = molecular target: Fuc(a1-3)[GalNAc(b1-4)]GlcNAc
# In short: as §1
# Fuc(a1-4)GlcNAc = molecular target: Fuc(a1-4)GlcNAc
# In short: as §1
# [7] = molecular target: Gal(a1-3)Gal(b1-3)GlcNAc(b1-2)Man
# In short: as §1
# [8] = molecular target: Gal(a1-3)Gal(b1-3)GlcNAc(b1-6)GalNAc
# In short: as §1
# [9] = molecular target: Gal(a1-3)Gal(b1-4)GlcNAc(b1-6)GalNAc
# In short: as §1
# [10] = molecular target: Gal(a1-4)Gal(b1-3)GlcNAc(b1-2)Man(a1-3)[Gal(a1-4)Gal(b1-3)GlcNAc(b1-2)Man(a1-6)]Man(b1-4)GlcNAc(b1-4)GlcNAc
# In short: as §1
# [11] = molecular target: Gal(b1-3)GlcNAc(b1-2)[Gal(b1-3)GlcNAc(b1-6)]Man(a1-6)[Gal(b1-3)GlcNAc(b1-2)Man(a1-3)]Man(b1-4)GlcNAc(b1-4)GlcNAc
# In short: as §1
# Gal(b1-4)GlcNAc(b1-2)Man = molecular target: Gal(b1-4)GlcNAc(b1-2)Man
# In short: as §1
# [12] = molecular target: Gal(b1-4)GlcNAc(b1-2)Man(a1-6)Man(b1-4)GlcNAc(b1-4)GlcNAc
# In short: as §1
# [13] = molecular target: Gal(b1-4)GlcNAc(b1-2)Man(a1-6)[Man(a1-3)]Man(b1-4)GlcNAc(b1-4)GlcNAc
# In short: as §1
# [14] = molecular target: Gal(b1-4)GlcNAc(b1-2)[Gal(b1-4)GlcNAc(b1-6)]Man(a1-6)[GlcNAc(b1-4)][Gal(b1-4)GlcNAc(b1-2)[Gal(b1-4)GlcNAc(b1-4)]Man(a1-3)]Man(b1-4)GlcNAc(b1-4)[Fuc(a1-6)]GlcNAc
# In short: as §1
# [15] = molecular target: Gal(b1-4)GlcNAc(b1-3)Gal(b1-3)GlcNAc
# In short: as §1
# [16] = molecular target: Gal(b1-4)GlcNAc(b1-3)Gal(b1-4)GlcNAc(b1-2)[Gal(b1-4)GlcNAc(b1-3)Gal(b1-4)GlcNAc(b1-6)]Man(a1-6)[Gal(b1-4)GlcNAc(b1-3)Gal(b1-4)GlcNAc(b1-2)Man(a1-3)]Man(b1-4)GlcNAc(b1-4)GlcNAc
# In short: as §1
# [17] = molecular target: Gal(b1-4)GlcNAc(b1-3)Gal(b1-4)GlcNAc(b1-3)Gal(b1-4)GlcNAc(b1-2)Man(a1-3)[Gal(b1-4)GlcNAc(b1-3)Gal(b1-4)GlcNAc(b1-3)Gal(b1-4)GlcNAc(b1-2)Man(a1-6)]Man(b1-4)GlcNAc(b1-4)[Fuc(a1-6)]GlcNAc
# In short: as §1
# [18] = molecular target: Gal(b1-4)GlcNAc(b1-3)Gal(b1-4)GlcNAc(b1-3)Gal(b1-4)GlcNAc(b1-2)[Gal(b1-4)GlcNAc(b1-3)Gal(b1-4)GlcNAc(b1-3)Gal(b1-4)GlcNAc(b1-6)]Man(a1-6)[Gal(b1-4)GlcNAc(b1-3)Gal(b1-4)GlcNAc(b1-3)Gal(b1-4)GlcNAc(b1-2)Man(a1-3)]Man(b1-4)GlcNAc(b1-4)[Fuc(a1-6)]GlcNAc
# In short: as §1
# [19] = molecular target: Gal(b1-4)GlcNAc(b1-3)Gal(b1-4)GlcNAc(b1-3)Gal(b1-4)GlcNAc(b1-3)Gal(b1-4)GlcNAc(b1-3)Gal(b1-4)GlcNAc(b1-2)Man(a1-3)[Gal(b1-4)GlcNAc(b1-3)Gal(b1-4)GlcNAc(b1-3)Gal(b1-4)GlcNAc(b1-3)Gal(b1-4)GlcNAc(b1-3)Gal(b1-4)GlcNAc(b1-2)Man(a1-6)]Man(b1-4)GlcNAc(b1-4)GlcNAc
# In short: as §1
# [20] = molecular target: Gal(b1-4)GlcNAc(b1-3)Gal(b1-4)GlcNAc(b1-6)[Gal(b1-3)]GalNAc
# In short: as §1
# [21] = molecular target: Gal(b1-4)GlcNAc(b1-3)Gal(b1-4)[Fuc(a1-3)]GlcNAc(b1-3)Gal(b1-4)[Fuc(a1-3)]GlcNAc
# In short: as §1
binder,measurement,setting,value
SP15308F-bth-333-19-333 (Bacteroides thetaiotaomicron) (protein) SCNNEWESEQYVQMVSFKAPVNAQGVTPIYIRYKPEGKVTYQLPLIVSGSTMNSKDLNVHVGLDLDTLDVLNVEHFGSRKELFFKPLENKYYEFPETVQIPAGECTSLLPIDFALKDLDQVDKWVLPLAIQSNDPSHNYQANPRKFYRRAMLRISPFNDYSGQYSATAYKVYFKGNEKEAIVPEYHTSYVIDDKTIFFYAGLIDIDRLDRKYYKIKFEFTEEKIDLQTRKLKISSDNEDINLVVKGQPSYTVEEEMDATRPYLKHIYVTINNLEYEFTDYTSVPGYPLEYVVKGSLTMERKINTQIPDEDQAIEW,glycan array binding signal (z-score),Fuc(a1-2)Gal,-0.518
same,glycan array binding signal (z-score),[1],0.606
same,glycan array binding signal (z-score),[2],3.55
same,glycan array binding signal (z-score),[3],-0.455
same,glycan array binding signal (z-score),[4],-0.717
same,glycan array binding signal (z-score),[5],0.652
same,glycan array binding signal (z-score),[6],6.34
same,glycan array binding signal (z-score),Fuc(a1-4)GlcNAc,7.35
same,glycan array binding signal (z-score),[7],0.13
same,glycan array binding signal (z-score),[8],-1.04
same,glycan array binding signal (z-score),[9],-0.976
same,glycan array binding signal (z-score),[10],-1.15
same,glycan array binding signal (z-score),[11],0.375
same,glycan array binding signal (z-score),Gal(b1-4)GlcNAc(b1-2)Man,2.88
same,glycan array binding signal (z-score),[12],-1.02
same,glycan array binding signal (z-score),[13],-0.531
same,glycan array binding signal (z-score),[14],0.062
same,glycan array binding signal (z-score),[15],-0.026
same,glycan array binding signal (z-score),[16],-0.769
same,glycan array binding signal (z-score),[17],1.45
same,glycan array binding signal (z-score),[18],0.279
same,glycan array binding signal (z-score),[19],3.23
same,glycan array binding signal (z-score),[20],-0.045
same,glycan array binding signal (z-score),[21],0.753
